# Bioassay records: PubChem BioAssay, National Center for Advancing Translational Sciences (NCATS)
# Only some compounds are listed: those with a hit (about 21% of all), similar ones and a draw of the others.
# DRD3 agonist – agonists of human D3 dopamine receptor; P35462; D3R DiscoveRx beta-arrestin cells, luminescence, 90 min; max activation, %; 410,000 tested, 0.58% active; AID 652048; in the data active = max activation above about 30%; note: 0% is about no effect
# Target sequence (P35462 whole entry, looked up): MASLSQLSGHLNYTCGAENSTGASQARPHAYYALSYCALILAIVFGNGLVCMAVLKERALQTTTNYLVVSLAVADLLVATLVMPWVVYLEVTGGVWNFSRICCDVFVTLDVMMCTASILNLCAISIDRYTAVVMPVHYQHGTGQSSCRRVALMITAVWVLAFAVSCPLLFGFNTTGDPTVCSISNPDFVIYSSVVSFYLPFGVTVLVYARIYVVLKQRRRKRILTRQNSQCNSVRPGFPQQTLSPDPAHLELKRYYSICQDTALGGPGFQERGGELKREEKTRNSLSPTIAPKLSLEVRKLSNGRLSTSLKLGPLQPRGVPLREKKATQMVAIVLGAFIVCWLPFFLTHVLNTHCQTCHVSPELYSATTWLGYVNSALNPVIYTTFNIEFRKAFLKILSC
#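 Agonist-mode cell screen: cells plated at 1500/well and incubated overnight at 37 °C, then exposed to library compounds for 90 min at 37 °C. Detection reagent was added for 30–60 min at room temperature, and luminescence was read.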
# ClpP mod – qHTS Assay for Activators of ClpP; Potency, µM (doses to about 57.5 µM), without a hit: at the top dose activity change, negative = active; 340,000 tested, 1.9% active; AID 651965, 2013; purified B. subtilis ClpP, FRET peptide cleavage, 20 min; ATP-dependent Clp protease proteolytic subunit (Bacillus subtilis (strain 168)), P80244; active = well fitted falling curve with a large enough effect; inconclusive = small, poorly fitted or top-dose-only effect; inactive = no such curve, though single readings can be large or run the other way; note: potency is the fitted concentration of half-maximal effect; the source files actives as falling curves though it sought activators and does not explain the sign; nearly all actives have a fitted effect of over 65% in size
# Target sequence (P80244 whole entry, looked up): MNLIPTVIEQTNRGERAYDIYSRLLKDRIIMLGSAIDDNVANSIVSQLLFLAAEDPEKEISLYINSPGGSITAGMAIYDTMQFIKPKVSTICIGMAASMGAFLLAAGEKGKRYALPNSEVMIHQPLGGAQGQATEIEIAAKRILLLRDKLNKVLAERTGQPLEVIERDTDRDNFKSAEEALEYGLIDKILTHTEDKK
#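 Buffer: 100 mM Tris/HCl pH8, 100 mM KCl, 0.05% low protease BSA, 2.5% glycerol, 0.01% Tween-20. ClpP 10 microg/mL final; 20 min RT; delta FRET normalized to ADEP and DMSO controls.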
# IL-1B inflam inh – blocks inflammasome-driven IL-1 beta release. THP-1 LPS/ATP IL-1B secretion, AlphaLISA, 16 h; stronger effect = lower value. activity change, % at 57.5 µM. 360,000 tested, 4.7% active; in the data active = activity change below about -50%; inconclusive = mostly about -30% to -49%; note: % is set by controls: 0 for no effect and ±100 for the full control effect
#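 THP-1 cells pretreated 1 hr with compounds (up to 57.5 uM final), then stimulated with LPS (250 ng/mL final) plus ATP (1.25 mM final); secreted IL-1B measured by AlphaLISA after 16 hr, decreased signal indicating inhibition.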
# DT40 TDP1 no CPT – qHTS for Inhibitors of human tyrosyl-DNA phosphodiesterase 1 (TDP1): qHTS in cells in absence of CPT; DT40 Tdp1-/- hTDP1 cells, no CPT, ATP luminescence, 48 h; Potency, µM (highest dose often 46.2 µM), inactives show at the top dose activity change, negative = growth inhibition, actives largely listed as inhibitors; 420,000 tested, 15% active; note: potency is the fitted concentration of half-maximal effect; % is set by controls: 0 for no effect and ±100 for the full control effect; nearly all actives have a fitted effect of over 55% in size
#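 Chicken DT40 Tdp1-/- cells complemented with human TDP1, screened without camptothecin (DMSO vehicle only), 400 cells/well. Compounds pin-transferred, cells incubated at 37 °C for at least 48 hr. Growth read as ATP-dependent luminescence (CellTiter-Glo, 30 min at RT).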
# D3 antag – D3 dopamine receptor (human) antagonism; 360,000 tested, 2.5% active; max response, negative = inhibition, %; P35462; D3R cells, DiscoveRx beta-arrestin luminescence, antagonist mode; stronger effect = lower value; AID 652054; in the data active = max response below about -50%; inconclusive = no clear call, values can overlap the other calls; note: % is set by controls: 0 for no effect and ±100 for the full control effect
#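 Cells plated overnight at 1500 cells/well, then exposed to library compounds with dopamine controls for 90 minutes at 37 degrees C. DiscoveRx reagent added for 30–60 minutes at room temperature; luminescence read, quantitative HTS format.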
# TDP1 cell CPT – growth inhibition of DT40 Tdp1-/-;hTDP1 cells with camptothecin (screen for TDP1 inhibitors) | chicken DT40 Tdp1-/-;hTDP1 cells + 20 nM CPT, ATP luminescence, 48 h | 420,000 tested, 12% active | Potency, µM (top dose mostly 46.2 µM), without a hit: at the highest dose activity change, negative = growth inhibition, hits mostly inhibitors; note: potency is the fitted concentration of half-maximal effect; % is set by controls: 0 for no effect and ±100 for the full control effect; nearly all actives have a fitted effect of over 55% in size
#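 Cell growth measured by CellTiter-Glo luminescence after a minimum 48 h, 37 C compound exposure with 20 nM CPT in Tdp1-knockout DT40 cells stably expressing hTDP1, seeded 400/well; qHTS titration format.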
# * hit, by the source's call; i = inactive; ? = inconclusive; / = no result shown; ! = a repeat was not active; [ ] = dose if it differs, or a comment. Unless noted, calls come from the whole dose curve; as a rule, active = well fitted inhibition curve with a large enough effect; inconclusive = small, poorly fitted or top-dose-only effect; inactive = flat fitted curve, though single readings scatter.
SMILES,DRD3 agonist,ClpP mod,IL-1B inflam inh,DT40 TDP1 no CPT,D3 antag,TDP1 cell CPT
COc1ccc([C@H]2/C=C\CN(C(=O)c3ccc(C)cc3)[C@@H](C)C(=O)N2Cc2ccc(F)cc2)cc1,4,2%,-6,21µM*,5,?
CN1CCCC(n2nc(Cc3ccc(Cl)cc3)c3ccccc3c2=O)CC1 (stereo unspecified),-82,-2%,?,21µM*,-54*,13µM*
Cn1c(-c2cc(Cl)ccc2O)nc2c1c(=O)[nH]c(=O)n2Cc1ccccc1,2,/,60,13µM*,-11,18µM*
CC(Oc1cccc(Cl)c1)C(=O)Nc1ccccc1N1CCCC1 (stereo unspecified),0,-3%,-10,?,-1,?
CCN(C(=O)CN1C(=O)/C(=C/c2ccccc2)SC1=S)C1CCS(=O)(=O)C1 (stereo unspecified),-7,0%,-10,?,-18,23µM*
O=C1Nc2ccc(S(=O)(=O)NCCCO)c3cccc1c23,1,5%,-15,-13%,-22,-13%
CC(=O)Oc1cc(C(=O)OCC(=O)N2CCc3ccccc3C2)cc(OC(C)=O)c1OC(C)=O,1,-3%,28,5.2µM*,0,4.1µM*
CCCCN(Cc1cc2cccc(C)c2[nH]c1=O)S(C)(=O)=O,-13,-23%,-20,18%,-16,-19%
CN1Cc2c(N3CCOCC3)nc3sc(C(=O)c4ccc(Br)cc4)c(N)c3c2CC1(C)C,-22,/,/,5.2µM*,-50*,4.1µM*
O=C(/C=C/c1ccccc1)NC(NC(=S)Nc1cccc(O)c1)C(Cl)(Cl)Cl (stereo unspecified),-12,-2%,-117*,18µM*,-62*,?
CCOc1ccc(NC(=O)c2ccc3c(c2)CCN3S(=O)(=O)c2ccc(Cl)cc2)cc1,7,-10%,/,?,/,-23%
O=C1C2C(c3ccccc3)CC=CC2[C@H](c2ccoc2)N1Cc1ccccc1 (stereo partly specified),-8,-4%,-12,?,-22,?
COC(=O)C1CCCCN1Cc1ccc2c(c1)CN(Cc1cn[nH]c1-c1ccc(F)cc1)CCO2 (stereo unspecified),/,/,/,?,/,1%[9.04 µM]
O=C(c1ccncc1)c1ccc(N2CCN(C3CC(=O)N(Cc4cccs4)C3=O)CC2)cc1 (stereo unspecified),-2,1%,-3,23µM*,10,16µM*
CC[N+]1(CC)CC2=Cc3c(ccc4ccccc34)C(C)C2C1 (stereo unspecified),-8,/,-16,13µM*,-6,5.8µM*
CCOC(=O)C1=C(Cn2cnc3ccccc32)NC(=O)NC1c1cc(C)ccc1C (stereo unspecified),34*,-3%,-2,23µM*,19,26µM*
COc1ccc(N(C)S(=O)(=O)c2cccc(C(=O)N3CCN(S(=O)(=O)c4ccc(C)cc4)CC3)c2)cc1,-2,-1%,-15,?,10,26µM*
CS(=O)(=O)c1ccc(C(=O)N2CCN(C(=O)c3ccco3)CC2)cc1,7,0%,14,12%,26,2%
CC(C)Sc1ccc(C(=O)Nc2ccc(F)cc2F)cn1,1,/,-6,23µM*,-10,?
Cc1ccc(SCC(=O)c2ccc(CC(=O)O)s2)cc1,17,/,/,2%,4,-8%
Cc1cc(NC(=O)Nc2cccc(Cl)c2)n(-c2ccccn2)n1,-14,/,-73*,18µM*,-9,?
N#CC1=C(N)SC(N)=C(C#N)C1c1ccnc2ccccc12,-6,-10%,5,?,0,?
COc1c(F)c(F)c(C(=O)Nc2ccc(-c3nc4ccccc4[nH]3)cc2)c(F)c1F,-3,6%,9,4.6µM*,-2,6.5µM*
Cn1cnc(S(=O)(=O)N2CCC(C(=O)NCc3ccc(Cl)cc3)CC2)c1,-7,-3%,/,?,/,1%
Cc1ccc2c(CC(=O)N3CCOc4ccc(CN5CCOCC5)cc4C3)cc(=O)oc2c1,/,/,/,-18%,/,-3%[9.04 µM]
SMILES,DRD3 agonist,ClpP mod,IL-1B inflam inh,DT40 TDP1 no CPT,D3 antag,TDP1 cell CPT
Cc1ccc(S(=O)(=O)N2CCCc3cc(NS(=O)(=O)c4cc(F)ccc4F)ccc32)cc1,6,0%,/,18µM*,/,23µM*
C[C@@]12C(=O)N(Cc3ccccc3)CC(=O)N1[C@H]1c3cc(Cl)ccc3OC[C@@H]1[C@@H]2c1ccccc1,-2,-1%,-28,18µM*,-12,?
Cc1ccc(C)c(Cn2nc3c4ccccc4n(Cc4ccccc4)cc-3c2=O)c1,-14,/,0,?,?,?
CCc1ccc(-n2nc3cc(C)c(NC(=O)c4ccccc4C)cc3n2)cc1,-10,-3%,/,8.2µM*,/,?
COc1ccc(CC(=O)OCC(=O)c2ccc(S(=O)(=O)N3CCCCC3)cc2)cc1,4,-3%,10,-1%,2,-20%
CC(=O)N1CCN(C(=O)c2cc(C)nc3ccccc23)CC1,-4,-1%,0,?,-15,-13%
Cc1nc2ccc(NC(=O)c3ccc([N+](=O)[O-])cc3)cc2[nH]1,-3,-1%,3,16µM*,-18,?
CC12CCC3c4ccccc4CCC3(CO1)C2 (stereo unspecified),-2,-1%,0,?,2,?
Cc1ccc(NC(=O)c2ccccc2OCC(=O)c2ccccc2)cc1,-2,-4%,-25,?,49,?
CCCC(CCC)C(=O)Nc1cccc(-c2nc3cccnc3s2)c1C,-15,-2%,/,-14%,/,-8%
Cn1c(SCC(=O)Nc2ccccc2C(F)(F)F)nc2c(c1=O)SCC2,-4,-1%,i,10µM*,-11,16µM*
CCn1c(SCC(=O)NNC(=O)Cc2ccccc2)nnc1-c1ccccc1,-10,0%,21,-1%,-51*,-26%
CCOC(=O)C1=C(C)N=C2SC(C(=O)OC)=CC(=O)N2C1c1ccc(OC)cc1 (stereo unspecified),-9,/,-17,?,?,?
N/C(=N\OC(=O)c1ccccc1)C(Cc1ccccc1)C(=O)NOC(=O)c1ccccc1 (stereo unspecified),6,/,-89*,2.6µM*,-2,2.9µM*
